# Measurements reported in PubChem BioAssay (NCI).
# Compounds without any hit were thinned out: in the full panel of roughly 83,000, 20% have a hit.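 Single-concentration screen, 48 h exposure, 96-well plates. Endpoint: percent growth. Below 10 = active.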 Unmarked numbers belong to inactive results. The source made the active and inactive calls.
# Key:
# Test in all cases: NCI-60 one-dose screen, 48 h (100 = growth as untreated, 0 = no growth, -100 = all killed)
# Conditions in all cases: 10 µM unless noted
# HT29 colon = tested on: HT29 colon
# SNB-75 CNS = tested on: SNB-75 CNS
# SNB-19 CNS = tested on: SNB-19 CNS
# U251 CNS = tested on: U251 CNS
# PC-3 prostate = tested on: PC-3 prostate
# SK-MEL-5 melanoma = tested on: SK-MEL-5 melanoma
# UACC-62 melanoma = tested on: UACC-62 melanoma
# LOX IMVI melanoma = tested on: LOX IMVI melanoma
# SK-MEL-28 melanoma = tested on: SK-MEL-28 melanoma
# SK-MEL-2 melanoma = tested on: SK-MEL-2 melanoma
Structure (SMILES),growth (HT29 colon),growth (SNB-75 CNS),growth (SNB-19 CNS),growth (U251 CNS),growth (PC-3 prostate),growth (SK-MEL-5 melanoma),growth (UACC-62 melanoma),growth (LOX IMVI melanoma),growth (SK-MEL-28 melanoma),growth (SK-MEL-2 melanoma)
COc1ccc2[nH]cc(/C=C3/C(=O)Nc4ccc(Cl)cc43)c2c1,17.5%,-1.24% (active),70.7%,38%,64.6%,55.2%,51.8%,17.7%,–,–
COc1ccc(C(=O)C(C)Br)cc1OC (stereo not given),37.7%,85.8%,95.7%,78.7%,98.6%,92.1%,86.3%,79.2%,112%,86%
CCN(CC)c1ccc(C(O)C2=CC(=O)c3ccccc3C2=O)cc1 (stereo not given),9.6% (active),24.9%,15.3%,-80.9% (active),-2.59% (active),-38% (active),-45.3% (active),-51.8% (active),-23.1% (active),-27.9% (active)
OC(CCC(O)(c1ccccc1)c1ccccc1)(c1ccccc1)c1ccccc1,78.4%,83.9%,106%,87.7%,24.4%,90.6%,62.2%,71.4%,112%,–
CN(C)c1nc(N)nc(Cn2c(-c3nonc3N)nc3ccccc32)n1,72.9%,56.4%,91.8%,90.1%,82.6%,86.9%,73%,76.6%,82%,90.5%
O=NC1CC=CCC1c1ccccc1 (stereo not given),100%,93.5%,109%,105%,94%,108%,100%,104%,114%,–
NC(=O)SCC(=O)Nc1ccccc1-c1ccccc1,87.2%,138%,89.5%,92.9%,90.2%,111%,81.5%,90.6%,116%,88.9%
CC(=O)Oc1ccc(C23c4ccccc4C2(OC(C)=O)c2cc(OC(C)=O)ccc23)cc1 (stereo not given),111%,54%,65.9%,9.83% (active),30.9%,88.8%,77.8%,48.2%,124%,–
CC1CC(C)/C(=N/NC(N)=O)C(C(O)CC2CCC(=O)NC2=O)C1 (stereo not given),35.8%,57.7%,31.4%,35.1%,40.6%,31.7%,46.3%,27.3%,37%,33.8%
Cn1cc(-c2csc(-c3cn(C)c4ncccc34)n2)c2cccnc21,98.7%,75.7%,94%,96%,86.9%,84.9%,79.4%,95%,101%,–
CC(=O)Nc1ccc2c(c1)Cc1c(F)c(F)c(F)c(F)c1-2,97.1%,44%,90.3%,78.8%,81.9%,84.7%,77.4%,80.3%,102%,-27.7% (active)
CNc1ccc(CSc2ccc(Cl)cc2)cc1,109%,95.4%,89.5%,97.4%,72.9%,97.9%,83%,103%,112%,–
COc1cccc(CCC2C(=O)CCCC2=O)c1,111%,108%,96.8%,109%,104%,104%,103%,117%,119%,112%
S=C(Nc1ccc(C2=NCCN2)cc1)Nc1ccc(C2=NCCN2)cc1,101%,110%,105%,97.9%,100%,96.6%,107%,96.7%,110%,111%
COc1cc(/C=C2\CCC/C(=C\c3ccc(OCC4CO4)c(OC)c3)C2=O)ccc1OCC1CO1 (stereo not given),-15% (active),51.4%,63.4%,12.7%,50.7%,18.4%,3.6% (active),-59.9% (active),14.8%,–
Cc1c(C(N)=O)sc2c1c(=O)n(Cc1ccccc1)c1nnc(SCC(=O)Nc3ccc(Cl)cc3)n21,37.1%,-52% (active),58%,20.2%,38.1%,51.8%,57.6%,41.8%,17.3%,0.559% (active)
Nc1nc(SCc2ccccc2Cl)c(-c2ccccc2)c(SCc2ccccc2Cl)n1,64.3%,107%,116%,86.9%,76.3%,109%,99.6%,84.7%,101%,–
Fc1ccc(-c2nnc(-c3c(-c4ccc(F)cc4)nc4ncccn34)o2)cc1,93.2%,102%,107%,107%,104%,95.4%,100%,96.4%,101%,–
COc1ccc2c(c1)/C(=C\c1c[nH]c3ccc(F)cc13)C(=O)N2,86.1%,86.7%,93.9%,83.4%,84%,97%,90.7%,74.3%,105%,–
COc1ccc2c(c1)nc(N)c1c3cc(C)c(C)cc3cn21,37.9%,92.8%,77.5%,53.9%,90.3%,58.8%,44%,75.4%,81.1%,84.4%
O=C(Nc1ccc(OCc2nnc(-c3ccccc3)o2)c(F)c1)Nc1ccc(Cl)c(C(F)(F)F)c1,9.92% (active),40.2%,29.9%,7.14% (active),-16.2% (active),4.6% (active),27.4%,7.41% (active),49.2%,–
Nc1nc(N)c([N+](=O)[O-])c(=O)[nH]1,98.6%,106%,108%,102%,94.5%,102%,105%,105%,107%,–
O=C(CCc1nnc2sc(Cc3ccccc3Cl)nn12)c1nc2ccccc2[nH]1,99.4%,78.7%,96.2%,97%,85.5%,91.8%,83.9%,87.9%,110%,93%
Cc1c(C(N)=O)sc2ncn(CC(=O)Nc3ccc(Cl)cc3)c(=O)c12,126%,101%,103%,102%,97%,107%,99.2%,96.8%,145%,–
COc1ccc2nc(NC(=O)c3cc(-c4ccc(F)cc4)n4nc(-c5ccccc5)cc4n3)sc2c1,92.5%,80.4%,83.3%,64.2%,63.7%,55.5%,67.9%,67.9%,73.1%,–
CC[N+](CC)(CCOCCOCC[N+](CC)(CC)Cc1ccc([N+](=O)[O-])cc1)Cc1ccc([N+](=O)[O-])cc1,113%,85.7%,101%,100%,87.6%,96.8%,88.4%,104%,115%,106%
NC(N)=NC(N)=NCCCc1ccccc1,68.2% [100 µM],57.5% [100 µM],77.8% [100 µM],83.7% [100 µM],52.7% [100 µM],28.6% [100 µM],88.4% [100 µM],57.4% [100 µM],97% [100 µM],70.7% [100 µM]
COc1ccc(C(=O)/C=C/c2c(Cl)nc3c(c(C)nn3-c3ccccc3)c2-c2ccc(Br)cc2)cc1,100%,88.2%,101%,110%,107%,101%,91.8%,96.4%,106%,93.8%
